The target of one test is IL32. The test is described as follows: pooled miR-30 sensor sort-seq; sequence = guide strand. The conditions noted are these: shRNA.
Consider TAGGACTTGTCACAAAAGCTCT, for which the sensor-assay potency score (higher = more potent) was -1.15. In turn, TAGAGGAGTGAGCTCTGGGTGC registered a sensor-assay potency score (higher = more potent) of -1.21.

On to TTTATCATAAAATCTTTCTATG, for which the sensor-assay potency score (higher = more potent) is -1.15. Still for that read-out and setting: the value for TTGCGGGATCCTCAACATCCGG was -1.68; that for TGCGGGATCCTCAACATCCGGG was -0.63; that for TTTTATCATAAAATCTTTCTAT was -0.484. The same measure, in the same setting: the value for TAGGACTGGAAAGAGGACATGA was 0.275; that for TAAAATCTTTCTATGGCCTGGT was 0.537; that for ATAAAATCTTTCTATGGCCTGG was -0.133. Still for that read-out and setting: as for TGAAGTCGTCCTCCAGCTCTGC, the figure is -1.04; as for TTTTTCAAGTAGAGGAGTGAGC, -0.743; as for TTTGAAGTCGTCCTCCAGCTCT, -0.749.

The target in the next test is IL5. Described as above. The conditions noted are these: shRNA.
The sequence TATTTCTTTATTAAGGACAAGT had a sensor-assay potency score (higher = more potent) of -0.457. TTTTGAATAGTCTTTCCACAGT: the sensor-assay potency score (higher = more potent) was -0.99. TTCTTCAGTGCACAGTTGGTGA returned a sensor-assay potency score (higher = more potent) of -1.09. The same measure, in the same setting: the value for TTTGACTCTCCAGTGTGCCTAT was -0.108; that for TACAGGAACAGGAATCCTCAGA was -0.449; that for TTACTCTCCGTCTTTCTTCTCC was 0.308.

In turn, TACACCAAGAAACTCTTGCAGG yielded a sensor-assay potency score (higher = more potent) of -0.92. Regarding TCTTTCACCAATGCACTTGTGG, the sensor-assay potency score (higher = more potent) was -0.0823. As for TTCTTTATTAAGGACAAGTTTT, the sensor-assay potency score (higher = more potent) is -1.48. TTGAATAGTCTTTCCACAGTAC yielded a sensor-assay potency score (higher = more potent) of 0.569. Same read-out and setting: as for TTGCACAGTTTGACTCTCCAGT, the figure is -0.479; as for TTTTATGTACAGGAACAGGAAT, -1.18.

Values taken from the OligoGym collection.
Further: reference of the scale not given here.
